Experimental data from PubChem BioAssay AID1159580 (chemical genetic matrix, 2015).
Out of some 5,500 compounds screened, about 2,000 (36%) were called active. Another 18% or so got no clear call; they are omitted. No stated cut-off is given here; in the data, active means normalized growth mostly below about 0.91 (no sharp cut-off); inconclusive means no clear call, values can overlap the other calls; inactive means mostly above about 0.92. The list shows a part of the results.

Assay: chemical genetic growth profiling, strain panel (AID 1159580);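 further: tested at 20 µM; growth read once vehicle control cultures reached saturation at 30 °C; 1 = growth at the plate median or of vehicle wells; lower values mean less growth of the strain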
Conditions: S. cerevisiae deletion strains, growth OD

Measured: normalized growth

O=C1c2ccccc2C2(c3ccccc3)NCCN12 (configuration not stated)
inactive: locus YAL013W, strain DEP1, hits give low values 1 | locus YBR229C, strain ROT2, hits give low values 1.01 | locus YCL061C, strain MRC1, hits give low values 0.987 | locus YDL101C, strain DUN1, hits give low values 0.982 | locus YDR150W, strain NUM1, hits give low values 0.989 | locus YEL061C, strain CIN8, hits give low values 1.02 | locus YGR078C, strain PAC10, hits give low values 1.01 | locus YHR030C, strain SLT2, hits give low values 0.972 | locus YHR087W, strain rtc3, hits give low values 0.993 | locus YJL187C, strain SWE1, hits give low values 0.997 | locus YJR043C, strain POL32, hits give low values 0.956 | locus YJR075W, strain HOC1, hits give low values 1.01 | locus YLR039C, strain RIC1, hits give low values 0.976 | locus YLR058C, strain SHM2 (second series), hits give low values 0.997 | locus YLR085C, strain ARP6, hits give low values 1.04 | locus YLR262C, strain YPT6, hits give low values 0.968 | locus YML094W, strain GIM5, hits give low values 1.04 | locus YMR219W, strain ESC1, hits give low values 1 | locus YMR263W, strain SAP30, hits give low values 1.01 | locus YNL128W, strain TEP1, hits give low values 0.983 | locus YNL153C, strain GIM3, hits give low values 1.01 | locus YNL298W, strain CLA4 (second series), hits give low values 0.995 | locus YNL322C, strain KRE1, hits give low values 0.996 | locus YNR030W, strain Alg12, hits give low values 0.982 | locus YPL055C, strain LGE1, hits give low values 1.04 | locus YPL241C, strain CIN2, hits give low values 1.02 | locus YPR135W, strain CTF4, hits give low values 0.957
